HP1b chromo inh – inhibitors of HP1-beta chromodomain binding to methylated histone tails; P83916; AlphaScreen HP1-beta / biotin-H3K9me3 peptide binding; Potency, µM (highest dose often 114 µM), without a hit: top-dose activity change, negative = inhibition, hits mostly inhibitors; 0.56% of 390,000 active; also: nearly all actives have a fitted effect of over 70% in size
Target sequence (P83916 whole entry, looked up): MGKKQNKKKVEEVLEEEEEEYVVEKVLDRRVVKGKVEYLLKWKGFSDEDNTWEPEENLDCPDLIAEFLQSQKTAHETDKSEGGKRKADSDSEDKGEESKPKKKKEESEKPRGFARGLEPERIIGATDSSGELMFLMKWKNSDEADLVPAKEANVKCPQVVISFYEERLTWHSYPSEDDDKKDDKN
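AlphaScreen: HP1-beta (50 nM) preformed 30 min with biotin-H3(1-18)K9me3 peptide (50 nM) in PBS pH 7.4, 0.01% Tween-20. Compound added for 30 min at RT, then streptavidin donor/nickel chelate acceptor beads (10 ug/mL) for 30 min.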
JMJD2A Tudor inh – inhibitors of human JMJD2A Tudor domain | 4.4% of 390,000 active | AlphaScreen JMJD2A-Tudor / H3K4me3 peptide binding | Potency, µM (top dose mostly 114 µM), for inactives: at the top dose activity change, negative = inhibition, hits mostly inhibitors | O75164; also: % is scaled to controls: 0 for no effect and ±100 for the full control effect; nearly all actives have a fitted effect of over 50% in size
BAZ2B block – inhibitors of human BAZ2B bromodomain | Q9UIF8 | AlphaScreen BAZ2B-H3K14Ac peptide displacement | Potency, µM (doses to about 114 µM), for the others: top-dose activity change, negative = inhibition, most hits filed as inhibitors | 4.4% of 360,000 active | AID 504333; also: % is scaled to controls: 0 for no effect and ±100 for the full control effect; nearly all actives have a fitted effect of over 60% in size
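Compounds, titrated to a top concentration of 110 uM, were incubated 30 min at room temperature with preformed BAZ2B/acetyl-K14 H3 peptide complex (50 nM each). Proximity signal was measured by AlphaScreen after 20 min with beads.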
L3MBTL1 inh – inhibitors of human L3MBTL1; Q9Y468; AlphaScreen L3MBTL1–H3K9me1 peptide binding; 0.66% of 230,000 active; Potency, µM (top dose mostly 57.1 µM), for inactives: at the top dose activity, negative = inhibition, most hits filed as inhibitors; also: % is scaled to controls: 0 for no effect and ±100 for the full control effect; nearly all actives have a fitted effect of over 60% in size
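First, the protein-peptide complex forms for 30 min at room temperature (L3MBTL1 50 nM, biotinylated H3K9me1 peptide 75 nM). Next, compounds are pin-transferred and incubated 30 min. Finally, AlphaScreen beads are added and read after 30 min.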
G9a inh – inhibitors of human histone lysine methyltransferase G9a; 8.8% of 350,000 active; AID 504332; Potency, µM (series often up to 102 µM), inactives show at the highest dose activity, negative = inhibition, hits mostly inhibitors; G9a H3K9 monomethylation, AlphaScreen, 2 h; also: % is scaled to controls: 0 for no effect and ±100 for the full control effect; nearly all actives have a fitted effect of over 75% in size
Target sequence (Q96KQ7 913-1193 limits assumed): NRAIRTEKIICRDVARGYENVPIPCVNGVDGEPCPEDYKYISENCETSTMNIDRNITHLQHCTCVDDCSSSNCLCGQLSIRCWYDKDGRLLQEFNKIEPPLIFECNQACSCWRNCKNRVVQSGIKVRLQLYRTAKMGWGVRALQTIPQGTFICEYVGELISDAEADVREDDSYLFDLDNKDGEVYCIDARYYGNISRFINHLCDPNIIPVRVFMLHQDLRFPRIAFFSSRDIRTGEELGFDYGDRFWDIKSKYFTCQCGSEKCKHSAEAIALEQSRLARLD
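Enzyme 20 nM + cpd, 15 min RT; add b-H3K9 pep 500 nM / SAM 20 uM; 2 h RT; anti-H3K9me1 Ab 0.5 ug/mL + SA donor / anti-rabbit acceptor beads 20 ug/mL each, 10 min; AlphaScreen read.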
* hit, by the source's call; ? = inconclusive; . = no result given; [ ] = dose if it differs, or a comment. The list is not random: actives were taken first. Their share in the collection is about 11%. Calls follow the shape of the dose curve; as a rule, active = well fitted inhibition curve with a large enough effect; inconclusive = small, poorly fitted or top-dose-only effect; inactive = no such curve, though single readings can be large or run the other way. Potency is read from the fitted curve at half-maximal effect.

SMILES | HP1b chromo inh | JMJD2A Tudor inh | BAZ2B block | L3MBTL1 inh | G9a inh
COc1ccc(NC(=O)C2CCN(S(=O)(=O)c3ccc4c(c3)CCCC(=O)N4)CC2)c(OC)c1 | 12.1% | -24.9% | -0.7%[57.1 µM] | . | -29.1%[59 µM]
COc1ccc(/C=N/NC2=NCCCCC2)cc1 | 44.7% | -12.9% | -2.7% | . | 28.2µM*
CCn1nc(C)c2c(-c3ccccc3)cc(=O)n(C(C)C(=O)Nc3cccc(F)c3)c21 (centres undefined) | 63.8% | -17.7% | -16.1% | . | 4.4%[59 µM]
Cc1cc(C)n(CC(=O)N/N=C/c2cc([N+](=O)[O-])ccc2O)n1 | 31.9% | ? | 39.8µM* | ? | -14.4%
O=C(OCC#CCSc1nnc(-c2ccccc2)o1)c1ccc(F)cc1 | . | 78.9% | . | . | .
O=C(c1cccc(F)c1)N1CCC2(CC1)CN(c1ncccn1)C2 | . | . | . | . | 11.6%[12.7 µM]
Cc1cc(C(=O)NCc2cccnc2)no1 | 23.0% | 8.9% | 7.4% | 5.8% | -42.4%[59 µM]
COc1ccc(Nc2nc(-c3sc(C)nc3C)cs2)cc1 | ? | ? | 50.1µM* | -9.9% | .
CCN(C(=O)c1coc(=O)c2ccccc12)c1ccccc1C | 34.4% | -10.2% | -15.1% | . | -21.6%[59 µM]
CCCS(=O)(=O)Nc1cc2c(cc1NCc1ccccc1)n(C)c(=O)n2C | 10.6% | -26.0% | 50.1µM* | . | 15.8µM*
COc1ccc(-c2nc(-c3ccccc3)nc(Cl)c2C#N)cc1 | 30.3% | ? | 4.4% | 13.2% | ?
Cc1ccc(-c2ccc(=O)n(CC(=O)NC(C)c3ccccc3)n2)cc1 (centres undefined) | 24.5% | -20.2% | 0.5% | . | -20.5%[59 µM]
CCCN(CCC)CCCNC(=S)Nc1ccc2nc(N3CCCC3)cc(C)c2c1 | 8.9% | ? | 5.0% | . | 39.8µM*
Cc1[nH]c2ccccc2c1C(c1ccccn1)c1c(C)[nH]c2ccccc12 | -3.6% | -24.8% | 35.5µM* | . | 28.2µM*
N#CC1=C(N)Oc2cc(N)ccc2C1c1ccccc1Cl (centres undefined) | 25.5% | -18.6% | ? | 2.1% | .
C(=N\Nc1ncnc2nc[nH]c12)/c1cccs1 | 31.6% | ? | 50.1µM* | -2.5% | -27.3%
Cn1c(-c2ccc3c(c2)OCO3)cnc1N | 9.3% | ? | -37.1% | -9.4% | 0.3%[59 µM]
COCCCn1c(SCC(N)=O)nnc1-c1ccccc1 | 17.6% | -18.6% | 6.2% | 8.0% | 17.2%[59 µM]
O=C(Nc1nnc(S(=O)(=O)N2CCN(c3ccc(F)cc3)CC2)s1)c1ccco1 | 23.5% | ? | ? | . | 44.7µM*
C(=N\N=C\c1cccs1)/c1cccs1 | 6.6% | -23.7% | -25.5% | -5.5% | -19.2%
C#CCOCCOCCOCCNc1nc(N2CCN(C(=O)CCCCCCCCCCNC(=O)[C@H](CCC(=O)O)n3cc(CCCCCN)nn3)CC2)nc(N2CCN(C(=O)CCCCCCCCCCNC(=O)[C@@H]([C@H](C)O)n3cc(C)nn3)CC2)n1 | 16.4% | ? | -37.9% | -4.8% | -8.2%[2.33 µM]
Cc1ccc(S(=O)(=O)CCc2nnc(N)s2)cc1C | 22.9% | -10.5% | -1.7% | 5.9% | -1.5%[59 µM]
CCOC(=S)SCC(=O)N1CCc2cc(OC)c(OC)cc2C1C1C(=O)CC(C)(C)CC1=O (centres undefined) | 9.9% | -32.6% | 11.5% | 11.6% | 44.7µM*
COc1ccc(/C=C2/C(=O)N(c3cccc(F)c3)N=C2C)c(OC)c1 | -6.6% | -22.9% | ? | -0.5%[2.29 µM] | 19.3%[0.501 µM]
COc1ccc(C(=O)CSc2nnc(NC(=O)C3CC(=O)N(c4ccccc4)C3)s2)cc1 (centres undefined) | 35.6% | 2.0% | 8.0% | 6.7% | 44.7µM*
SMILES | HP1b chromo inh | JMJD2A Tudor inh | BAZ2B block | L3MBTL1 inh | G9a inh
Fc1cc(F)cc(Nc2nc(NC3CCCC3)nc(C3CO3)n2)c1 (centres undefined) | . | -21.9% | . | . | .
OC(c1ccccc1)(c1ccccc1)c1cnc2ccccn12 | . | -13.6% | . | . | .
COc1ccc(N2CCN(C(=O)c3ccc4c(c3)CCN4S(=O)(=O)c3ccccc3)CC2)cc1 | 32.5% | ? | 20µM* | . | 28.2µM*
CC(C)(C)c1csc(NNC(=O)c2ccc(Cl)cc2)n1 | 9.9% | -25.2% | -16.5% | . | 39.8µM*
Oc1cccc(Nc2c3ccccc3nc3ccccc23)c1 | -7.5% | ? | ? | . | 39.8µM*
O=C(c1cc([N+](=O)[O-])cc([N+](=O)[O-])c1)N(Cc1nnc(-c2ccccc2Cl)o1)C1CC1 | 14.8% | ? | -30.0% | -7.0% | ?
Cc1ccc(CC(=O)NCCc2ccc(S(N)(=O)=O)cc2)cc1 | 13.2% | -1.5% | -2.5% | 3.2% | -10.4%[59 µM]
Cc1cccc(N2CCN(C(c3ccc(F)cc3)c3nnc(-c4ccccc4)o3)CC2)c1C (centres undefined) | 4.5% | ? | 50.1µM* | . | ?
CSc1ccc(-c2nc(O)c3cnccn23)cc1 | 20.1% | -10.4% | -23.2% | -3.6% | 39.8µM*
CCOCCCNC(=S)N1CCN(CC)CC1 | ? | 25.1µM* | 50.1µM* | 1.5% | 22.4µM*
Cc1cc(Br)ccc1SCC(=O)OCC(=O)NC(C)c1ccccc1 (centres undefined) | 80.7% | 12.1%[57.1 µM] | -4.5% | 13.1% | 39.8µM*
Cc1occc1-c1n[nH]c(=S)n1-c1ccccc1 | 25.5% | 7.08µM* | -6.7% | 9.5% | 5.01µM*
CCc1cccc(NC(=O)Nc2cccs2)c1 | -7.2% | ? | ? | -14.0% | 12.6µM*
CCc1ccccc1NC(=O)C1CCN(c2nn3c(=O)cc(C)nc3s2)CC1 | 22.3% | -12.4% | -9.1% | . | 4.4%[59 µM]
c1ccc2c(c1)nc(N1CCOCC1)c1nncn12 | 26.5% | 2.9% | 9.4% | . | -9.8%
O=C(Cn1c(=O)nc(-c2ccccc2)c2cc(Cl)ccc21)N1CCN(c2ccc(F)cc2)CC1 | -8.3% | -19.9% | -14.2% | . | 27.4%[59 µM]
Cc1cccc(S(=O)(=O)c2cn(C)c3cc(N4CCN(c5ccccc5)CC4)c(F)cc3c2=O)c1 | 41.8% | -15.5% | 8.4% | . | -5.4%[59 µM]
O=C(O)CCCCCNS(=O)(=O)c1ccc2c3c(cccc13)C(=O)N2 | 38.2% | -2.1% | -35.9% | -13.9% | 79.4µM*
CCCCNCC#CCOc1cc(C)ccc1C(C)C | -2.6% | 22.4µM* | ? | 90.6% | .
COC(=O)CC1C(=O)NCCN1C(=S)Nc1ccccc1 (centres undefined) | 43.9% | 1.7% | -10.9% | 13.6% | -16.5%
Cc1ccc(CN(Cc2ccco2)C(=S)NCC(=O)NCc2cccnc2)cc1 | ? | -32.3% | ? | . | 12.6µM*
COCc1nnc(NC(=O)CS(=O)(=O)c2ccc(C)cc2)s1 | 19.2% | ? | 1.8% | . | 50.1µM*
CC(=O)Nc1ccc(S(=O)(=O)N2CCN(CC3CC4C=CC3C4)CC2)cc1 (centres undefined) | ? | 6.31µM* | 35.5µM* | -23.0% | 28.2µM*
COc1ccccc1-n1c(C)cc(/C=C2\C(=N)N3N=C(CC(=O)N4CCOCC4)SC3=NC2=O)c1C | 50.7% | 10.1% | 50.1µM* | . | -14.5%
